From PubChem BioAssay
HT1080NT lethal: kills 2HG-producing HT-1080-NT fibrosarcoma cells; actives 1.6% (n = 360,000); HT-1080-NT fibrosarcoma viability, CellTiter-Glo ATP luminescence, 48 h; Potency, µM (doses to about 46.1 µM), inactives show at the highest dose activity, negative = less viability, hits mostly cytotoxic;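 note: NT is the 2HG producing partner of a matched IDH1 knockdown line; 0% = DMSO-treated cells and -100% = media-only wells without cells; nearly all actives have a fitted effect of over 55% in size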
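HT-1080-NT fibrosarcoma cells (2HG-overproducing), 750 cells/well in RPMI with 5% FBS, dosed after 2 h and incubated 48 h at 37C. CellTiter-Glo luminescence normalized to DMSO and no-cell wells; concentration-response curves fitted and classed.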
HT1080 IDH1KD tx: HT-1080 IDH1 knockdown cell toxicity (counter line) | HT-1080 IDH1 knockdown viability, ATP luminescence, 48 h | Potency, µM (top dose mostly 46.1 µM), without a hit: at the top dose activity, negative = toxicity, hits mostly cytotoxic | actives 2% (n = 360,000) | AID 686971;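 note: 0% = DMSO wells and -100% = cell-free medium wells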
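Using the IDH1-knockdown HT-1080 line run in the same batch and compound series as the NT line, viability after 48 h at 37 °C was determined by CellTiter-Glo luminescence and expressed as % activity.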
ATXN2 expr inh: reduces ATXN2 reporter expression in HEK-293 cells; AID 1745845; Potency, µM (highest dose often 57 µM), for the others: at the highest dose activity change, negative = inhibition, hits mostly inhibitors; actives 0.72% (n = 360,000); HEK-293 ATXN2-luciferase reporter, luminescence, 24 h; note: % is set by controls: 0 for no effect and ±100 for the full control effect; nearly all actives have a fitted effect of over 55% in size
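qHTS (up to 57 uM final) was run with 24 h compound exposure of reporter cells at 37 °C. Each well was multiplexed: SteadyGlo luminescence measured ATXN2-luciferase expression after a fluorogenic Gly-Phe-AFC viability readout (25 uM final).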
S2 tox: reduces viability in counter-screen for ATXN expression inhibitors. S2 cells (HEK-293 line with an ATXN2-luciferase reporter) viability, CellTiter-Fluor protease fluorescence, 24 h. Potency, µM (doses to about 56.7 µM), hits mostly cytotoxic. actives 0.49% (n = 400,000); note: nearly all actives have a fitted effect of over 40% in size
HepG2 viability: HepG2 cytotoxicity, counter-screen for TGF-b inhibitors | AID 588856 | Potency, µM (highest dose often 46.1 µM), inactives show at the highest dose activity change, negative = cytotoxicity, actives largely listed as cytotoxic | HepG2 CAGA-GFP viability, ATP luminescence, 18 h | actives 0.76% (n = 410,000)
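CellTiter-Glo luminescence gave cytotoxicity after 18 hours at 37 degrees C. The cells were HepG2 CAGA-GFP in 1% FBS DMEM, stimulated with 500 pg/mL TGF-beta after compound addition. %Activity was normalised to no-cell wells (complete cell-killing) and DMSO (no toxicity), and curves were fitted and classified.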
TGFb SMAD3 inh: blocks TGF-b signaling. HepG2 CAGA-GFP TGF-b/SMAD3 reporter, GFP fluorescence, 18 h; TGF-beta stimulated, 500 pg/mL final. actives 1.2% (n = 410,000). Potency, µM (doses to about 46.1 µM), without a hit: top-dose activity, negative = inhibition, hits mostly inhibitors. AID 588855; note: % is set by controls: 0 for no effect and ±100 for the full control effect; nearly all actives have a fitted effect of over 65% in size
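Using HEPG2 CAGA-GFP reporter cells at 1000 cells/well, we pinned test compounds, stimulated with recombinant TGF-beta (500 pg/mL final) and measured total well GFP after 18 h.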
* marks the source's active call; other numbers are inactive results; i = inactive; ? = inconclusive; . = not tested or not shown. An excerpt weighted towards active compounds, which were near 3.8% of everything screened. Calls come from the whole dose curve; as a rule, active = well fitted curve in the direction sought with a large enough effect; inconclusive = small, poorly fitted or top-dose-only effect, or another doubt; inactive = no such curve, though single readings can be large; an effect the other way counts as inactive or inconclusive. Potency is the fitted concentration of half-maximal effect.

SMILES	HT1080NT lethal	HT1080 IDH1KD tx	ATXN2 expr inh	S2 tox	HepG2 viability	TGFb SMAD3 inh
O=C(O)c1ccc(Cn2cc(/C=C\[N+](=O)[O-])c3ccccc32)o1	0%	-2%	.	.	12%	7%
O=C(O)CC(SCC(=O)Nc1ccc(Cl)c(S(=O)(=O)N2CCOCC2)c1)C(=O)O (stereo not given)	11%	6%	-4%	i	4%	16%
Cc1noc(-c2ccc(NCc3ccccc3)c([N+](=O)[O-])c2)n1	.	.	8%	i	-6%	-10%
CN(C)c1ccc(/C=C/c2c(F)cnc3ccccc23)cc1	.	.	.	.	-51%	?
Nc1[nH]c(=S)nc2nnsc12	.	.	.	.	-7%	-7%
CC1(c2ccccc2)CC(C)(C)N(C(=O)c2cccc(Cl)c2)c2ccccc21 (stereo not given)	.	.	.	.	-23%	?
Cc1cccc2cc(CN(C(=O)c3ccc(-c4ccc(F)cc4)cc3)C3CC3)c(N3CCC(O)CC3)nc12	.	.	.	i	.	.
CCn1c(=S)sc2c(=O)n(CC(=O)Nc3ccccc3C(F)(F)F)c(C)nc21	0%	2%	.	32µM*	-13%	1%
COc1ccc2c(C)cc(=O)oc2c1	27%	5%	10%	i	-2%	21%
COc1ccc(S(=O)(=O)N2CCC[C@H]2C(=O)N2CCC[C@H]2C(=O)NCc2ccc(F)cc2F)cc1C	?	?	?	25µM*	.	.
CN1CCN(/N=C/c2ccc(N(C)c3ccccc3)cc2)CC1	-1%	14%	-10%	?	-2%	-8%
O=C(N/N=C/c1cccc2ccccc12)c1cccnc1	17%	20%	1%	i	0%	?
O=C(N/N=C/c1ccc(F)cc1)c1cc(-c2ccco2)nc2ccccc12	?	16µM*	-7%	?	-18%	?
Cc1ccc(NC(=S)NNC(=O)c2c([N+](=O)[O-])c(C)nn2C)cc1	5.6µM*	5µM*	-2%	i	-3%	-2%
CC1CCN(CCCNC(=O)c2cc(Sc3ccc(F)cc3)nc3ccccc23)CC1	.	.	.	.	-31%	0%
Oc1ccc(C[C@H]2CN([C@@H](Cc3ccccc3)CN3CCCC3CN3C(=S)NC[C@@H]3Cc3ccccc3)C(=S)N2CCc2ccccc2)cc1 (stereo not given in full)	-7%	6%	3%	?	.	.
CN(C)c1ccc(/C=C/c2ccnc3ccccc23)c(N)c1	.	.	.	.	-36%	?
CCC1CN(CC(=O)NCc2cc(C)n(C)n2)Cc2cc(OC)ccc2O1 (stereo not given)	.	.	.	i	.	.
COc1ccc(C(=O)N/N=C/c2cccc3cccnc23)cc1	-16%	?	22µM*	i	-7%	?
O=C(Nc1ccc([N+](=O)[O-])cc1)Nc1nc(-c2ccc(Cl)s2)cs1	6.5µM*	7.3µM*	7.9µM*	14µM*	10µM*	?
Cn1c(=O)c(=O)n(C)c2cc(N3CCCC3)c(NC(=O)c3ccc(C(C)(C)C)cc3)cc21	.	.	-1%	i	-15%	-14%
CCC1CSC(Nc2ccc(C(=O)/C=C/c3cccc(C)c3)cc2)=N1 (stereo not given)	?	?	-20%	i	-101%	18µM*
Cc1ccccc1Cn1c(CN2CCC(C(=O)NCCN(C)C)CC2)cc2ccccc21	.	.	.	.	10µM*	13µM*
CCNC(=S)NNc1ccccc1	8.2µM*	6.5µM*	-18%	i	10%	-7%
CC1Cc2ccccc2C[N+]1(C)CC(=O)c1cccc([N+](=O)[O-])c1 (stereo not given)	.	.	.	.	-25%	-17%
Cc1nc(Nc2n[nH]c3c2CN(C(=O)N[C@H](CN(C)C)c2ccccc2)C3(C)C)c2sccc2n1	.	.	17µM*	.	.	.
CCCC(=O)N1CCC1(C)C(=O)Nc1ccc2c(c1)OCCO2 (stereo not given)	15%	4%	3%	i	9%	1%
Cc1ccc(S(=O)(=O)N2CC3(O)CN(C(=O)OC(C)C)N(C(=O)OC(C)C)CC3(OC(=O)Nc3cccs3)C2)cc1 (stereo not given)	-14%	-2%	-6%	?	-38%	13µM*
